Records with an inconclusive call do not appear.
Assay: qHTS Assay for Lipid Storage Modulators (AID 1519)
Conditions: Drosophila S3 cells, BODIPY lipid droplet/cell ratio, laser cytometry; measured here: cell count channel max response; cells loaded with oleic acid
Outline: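 Cells seeded at 5,000 per well were treated with compounds over a concentration series and loaded with oleic acid (400 uM, as added). Lipid droplet fluorescence (488 nm excitation, 500-530 nm channel) was read by laser-scanning cytometry and normalized to 20 uM Triacsin C.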
With `O=C(Nc1cccc(F)c1)N1CCC2(CC1)CCN(C(=O)c1csnn1)CC2` the max response was 12.6%. `COC(=O)N1CCC2(CC1)CCN(c1ccccc1)CC2` gave a max response of 3.31%. With `N#Cc1cccc(NC(=O)N2CCC3(CC2)CCN(C(=O)c2ccco2)CC3)c1` the max response was 10.3%. With `O=C(c1cnccn1)N1CCC[C@@]2(CCN(c3ccncc3)C2)C1` the max response was 6.74%. In the case of `CS(=O)(=O)N1CCC2(CC1)CN(Cc1cc(C(F)(F)F)cc(C(F)(F)F)c1)C2`, the max response is reported as -5.23%. `Cn1cccc1C(=O)N1CCC[C@@]2(CCN(Cc3cc(C(F)(F)F)cc(C(F)(F)F)c3)C2)C1` showed a max response of -0.0419%. `N#Cc1ccc(CN2CCCC3(CCN(C(=O)c4cccc(F)c4)CC3)C2)cc1` gave a max response of 15%. With `COc1ccc(NC(=O)N2CC3(CCN(C(C)=O)CC3)C2)cc1` the max response was 13.9%. `N#Cc1cccc(NC(=O)N2CCC3(CC2)CCN(C(=O)c2csnn2)CC3)c1` showed a max response of 15%. Molecule `COc1ccccc1CN1CCC2(CC1)CCN(C(C)=O)CC2` has a max response of 3.13%. For `Cc1noc(C)c1C(=O)N1CCC2(CCN(C(=O)Nc3ccccc3)CC2)CC1`, the max response was -0.903%. In the case of `O=C(Oc1ccccc1)N1CCC2(CC1)CN(c1ccccc1)C2`, the max response is reported as -10.5%. For `COC(=O)N1CCC[C@@]2(CCN(C(c3ccccc3)c3ccccc3)C2)C1`, the max response was 6.34%. Work on `Cn1cccc1C(=O)N1CCC2(CC1)CCN(c1ccccc1)CC2` yielded a max response of 9.38%. In the case of `CC(=O)N1CCC2(CC1)CN(c1ccccn1)C2`, the max response is reported as 3.77%. Molecule `CS(=O)(=O)N1CCC2(CC1)CN(c1cccc(-c3ccccc3)c1)C2` has a max response of -11.7%. Molecule `CC(C)CN1CC[C@@]2(CCCN(C(=O)c3cnccn3)C2)C1` has a max response of 15.7%. Molecule `Cn1cccc1C(=O)N1CCC2(CCCN(c3ccccc3)C2)CC1` has a max response of 1.38%. `O=C(c1csnn1)N1CCC[C@@]2(CCN(Cc3nccs3)C2)C1` showed a max response of 15.7%. Molecule `O=C(c1ccco1)N1CCC2(CC1)CN(Cc1cc(C(F)(F)F)cc(C(F)(F)F)c1)C2` has a max response of 13.1%. Work on `CC(C)NC(=O)N1CC[C@@]2(CCCN(C(=O)c3cc(C(F)(F)F)cc(C(F)(F)F)c3)C2)C1` yielded a max response of 19.4%. `COCC(=O)N1CCC[C@@]2(CCN(Cc3ccccc3OC)C2)C1` showed a max response of 0.0589%. Work on `COc1ccccc1CN1CCCC2(CCN(S(C)(=O)=O)CC2)C1` yielded a max response of -15.8%. `O=C(c1cc(C(F)(F)F)cc(C(F)(F)F)c1)N1CCC[C@@]2(CCN(Cc3ccncc3)C2)C1` gave a max response of 20.1%. `Cc1cccc(CNc2ncnc3ccc(-c4cccc(C#N)c4)cc23)c1` gave a max response of -20.2%. `O=C(c1ccncc1)N1CCC2(CC1)CCN(c1cccc(-c3ccccc3)c1)CC2` showed a max response of 19.1%. `CS(=O)(=O)N1CCC2(CC1)CN(Cc1nccs1)C2` gave a max response of 13.6%. In the case of `c1ccc(-c2cccc(N3CC[C@@]4(CCCNC4)C3)c2)cc1`, the max response is reported as -28.1%. With `CC(=O)N1CCC2(CC1)CN(c1ccccc1)C2` the max response was 16.4%. `CC(C)CN1CC[C@@]2(CCCN(S(=O)(=O)c3ccccc3)C2)C1` showed a max response of 1.96%. With `Cc1noc(C)c1C(=O)N1CCC[C@@]2(CCN(Cc3ccccc3)C2)C1` the max response was 16.8%. Work on `O=C(c1csnn1)N1CCC2(CC1)CN(c1ccccc1)C2` yielded a max response of 13.3%. For `COCC(=O)N1CCC[C@@]2(CCN(C(=O)Nc3cccc(F)c3)C2)C1`, the max response was 19.2%. `O=C(c1csnn1)N1CCC2(CC1)CN(c1ccccn1)C2` gave a max response of 15.6%. In the case of `COc1ccc(C(=O)N2CCC3(CCN(C)CC3)CC2)cc1`, the max response is reported as 8.31%. With `CS(=O)(=O)N1CCC2(CCCN(C(=O)Nc3cccc(C#N)c3)C2)CC1` the max response was 14.7%. With `Cc1noc(C)c1C(=O)N1CCC2(CCN(Cc3cc(C(F)(F)F)cc(C(F)(F)F)c3)CC2)CC1` the max response was -5.2%. `CC(C)NC(=O)N1CC2(CCN(C(=O)c3ccco3)CC2)C1` gave a max response of -15.7%. `CC(=O)N1CCC2(CC1)CN(C(c1ccccc1)c1ccccc1)C2` showed a max response of 13.6%. For `COc1ccc(NC(=O)N2CC[C@@]3(CCCN(C(=O)c4csnn4)C3)C2)cc1`, the max response was 14.7%.

Same assay, conditions: Drosophila S3 cells, BODIPY lipid droplet/cell ratio, laser cytometry; measured here: lipid channel max response; cells loaded with oleic acid
In the case of `O=C(Nc1cccc(F)c1)N1CCC2(CC1)CCN(C(=O)c1csnn1)CC2`, the max response is reported as 21.6%. Molecule `COC(=O)N1CCC2(CC1)CCN(c1ccccc1)CC2` has a max response of 7.38%. Work on `N#Cc1cccc(NC(=O)N2CCC3(CC2)CCN(C(=O)c2ccco2)CC3)c1` yielded a max response of 18.9%. In the case of `O=C(c1cnccn1)N1CCC[C@@]2(CCN(c3ccncc3)C2)C1`, the max response is reported as 12.1%. With `CS(=O)(=O)N1CCC2(CC1)CN(Cc1cc(C(F)(F)F)cc(C(F)(F)F)c1)C2` the max response was 0.681%. Molecule `Cn1cccc1C(=O)N1CCC[C@@]2(CCN(Cc3cc(C(F)(F)F)cc(C(F)(F)F)c3)C2)C1` has a max response of -1.35%. `N#Cc1ccc(CN2CCCC3(CCN(C(=O)c4cccc(F)c4)CC3)C2)cc1` gave a max response of 19.8%. With `COc1ccc(NC(=O)N2CC3(CCN(C(C)=O)CC3)C2)cc1` the max response was 23.3%. `N#Cc1cccc(NC(=O)N2CCC3(CC2)CCN(C(=O)c2csnn2)CC3)c1` gave a max response of 22.3%. With `COc1ccccc1CN1CCC2(CC1)CCN(C(C)=O)CC2` the max response was 3.76%. In the case of `Cc1noc(C)c1C(=O)N1CCC2(CCN(C(=O)Nc3ccccc3)CC2)CC1`, the max response is reported as 4.81%. Molecule `O=C(Oc1ccccc1)N1CCC2(CC1)CN(c1ccccc1)C2` has a max response of -7.26%. Work on `COC(=O)N1CCC[C@@]2(CCN(C(c3ccccc3)c3ccccc3)C2)C1` yielded a max response of 4.63%. Work on `Cn1cccc1C(=O)N1CCC2(CC1)CCN(c1ccccc1)CC2` yielded a max response of 16.6%. In the case of `CC(=O)N1CCC2(CC1)CN(c1ccccn1)C2`, the max response is reported as 14.1%. `CS(=O)(=O)N1CCC2(CC1)CN(c1cccc(-c3ccccc3)c1)C2` showed a max response of -21%. `CC(C)CN1CC[C@@]2(CCCN(C(=O)c3cnccn3)C2)C1` gave a max response of 22.3%. `Cn1cccc1C(=O)N1CCC2(CCCN(c3ccccc3)C2)CC1` gave a max response of 7.11%. In the case of `O=C(c1csnn1)N1CCC[C@@]2(CCN(Cc3nccs3)C2)C1`, the max response is reported as 25.3%. `O=C(c1ccco1)N1CCC2(CC1)CN(Cc1cc(C(F)(F)F)cc(C(F)(F)F)c1)C2` showed a max response of 7.42%. Molecule `CC(C)NC(=O)N1CC[C@@]2(CCCN(C(=O)c3cc(C(F)(F)F)cc(C(F)(F)F)c3)C2)C1` has a max response of 20.3%. For `COCC(=O)N1CCC[C@@]2(CCN(Cc3ccccc3OC)C2)C1`, the max response was 5.61%. For `COc1ccccc1CN1CCCC2(CCN(S(C)(=O)=O)CC2)C1`, the max response was -12.2%. For `O=C(c1cc(C(F)(F)F)cc(C(F)(F)F)c1)N1CCC[C@@]2(CCN(Cc3ccncc3)C2)C1`, the max response was 28.8%. Molecule `Cc1cccc(CNc2ncnc3ccc(-c4cccc(C#N)c4)cc23)c1` has a max response of -19.2%. Work on `O=C(c1ccncc1)N1CCC2(CC1)CCN(c1cccc(-c3ccccc3)c1)CC2` yielded a max response of 21.6%. With `CS(=O)(=O)N1CCC2(CC1)CN(Cc1nccs1)C2` the max response was 18.5%. Molecule `c1ccc(-c2cccc(N3CC[C@@]4(CCCNC4)C3)c2)cc1` has a max response of -22.7%. Work on `CC(=O)N1CCC2(CC1)CN(c1ccccc1)C2` yielded a max response of 26.6%. In the case of `CC(C)CN1CC[C@@]2(CCCN(S(=O)(=O)c3ccccc3)C2)C1`, the max response is reported as 9.28%. In the case of `Cc1noc(C)c1C(=O)N1CCC[C@@]2(CCN(Cc3ccccc3)C2)C1`, the max response is reported as 22.2%. For `O=C(c1csnn1)N1CCC2(CC1)CN(c1ccccc1)C2`, the max response was 20.7%. With `COCC(=O)N1CCC[C@@]2(CCN(C(=O)Nc3cccc(F)c3)C2)C1` the max response was 23.6%. With `O=C(c1csnn1)N1CCC2(CC1)CN(c1ccccn1)C2` the max response was 22.2%. `COc1ccc(C(=O)N2CCC3(CCN(C)CC3)CC2)cc1` showed a max response of 12.9%. `CS(=O)(=O)N1CCC2(CCCN(C(=O)Nc3cccc(C#N)c3)C2)CC1` showed a max response of 21%. Molecule `Cc1noc(C)c1C(=O)N1CCC2(CCN(Cc3cc(C(F)(F)F)cc(C(F)(F)F)c3)CC2)CC1` has a max response of -1.09%. In the case of `CC(C)NC(=O)N1CC2(CCN(C(=O)c3ccco3)CC2)C1`, the max response is reported as -15.1%. `CC(=O)N1CCC2(CC1)CN(C(c1ccccc1)c1ccccc1)C2` gave a max response of 21%. Work on `COc1ccc(NC(=O)N2CC[C@@]3(CCCN(C(=O)c4csnn4)C3)C2)cc1` yielded a max response of 23.5%.

Source: PubChem BioAssay (NCATS)
